This is an account of results in PubChem BioAssay (NCI).

Among the test systems are T-47D breast; BT-549 breast; MDA-MB-435 melanoma; SW-620 colon; MCF7 breast; HCT-116 colon; HCC-2998 colon; KM12 colon.
Holding throughout (assay): NCI-60 one-dose screen, 48 h (100 = growth as untreated, 0 = no growth, -100 = all killed)
Conditions in all cases: 10 µM unless noted

About 83,000 compounds went through this panel and 20% of them were active in at least one assay; those are over-represented in the sample as a whole.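 Cell lines were cultured in 96-well plates, exposed to a single compound concentration, and assessed for percent growth 48 hours later.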 Unmarked numbers belong to inactive results. The source made the active and inactive calls. Rule for the calls: active = growth percent below 10; inactive = the rest.

With `CCOC(=O)c1cnc2c(N=Nc3ccc(OC)cc3)c(N)nn2c1N`, the growth was 104% in the assay with T-47D breast; 120% in the assay on BT-549 breast; 95% in the assay with MDA-MB-435 melanoma; 101% with SW-620 colon; 85.9% with MCF7 breast; 101% in the assay with HCT-116 colon. Also, the values for the growth in the assay with HCC-2998 colon and in the assay with KM12 colon were 106% and 99.6%, respectively.

Regarding `Cc1ccc(-c2csc(N(C(=O)N3CCN(c4cc5c(cc4F)c(=O)c(C(=O)O)cn5C4CC4)CC3)c3ccccc3)n2)cc1`, the growth is 13% with T-47D breast; -2.16% (active) in the assay on BT-549 breast; 14.9% in the assay on MDA-MB-435 melanoma; 19.1% in the assay with SW-620 colon; 7.97% (active) in the assay on MCF7 breast; 6.17% (active) in the assay with HCT-116 colon. Moreover, the growth in the assay with HCC-2998 colon was 13.1%; in the assay on KM12 colon, 4.3% (active).

As to `CN(C)c1ccc(-c2ccc3c(c2)c(-c2ccccc2)nc(=O)n3C)cn1`, the growth with T-47D breast is 22.1%; with BT-549 breast it was 49.1%; with MDA-MB-435 melanoma it was -11.1% (active); in the assay on SW-620 colon, 26.3%; with MCF7 breast, 18%; with HCT-116 colon, 22.1%. In addition, the growth was 78.2% in the assay with HCC-2998 colon and 43.2% with KM12 colon.

On to `COc1ccc2c(c1)CCc1[nH]nc(-c3cc(OC)c(OC)c(OC)c3)c1-2`, for which the growth is 31.3% in the assay with T-47D breast; 5.42% (active) with BT-549 breast; -30.3% (active) in the assay with MDA-MB-435 melanoma; 20.4% in the assay on SW-620 colon; 6.38% (active) in the assay with MCF7 breast; -3.02% (active) in the assay with HCT-116 colon. Besides, the growth in the assay with HCC-2998 colon is 5.58% (active); with KM12 colon, 7.02% (active).

Regarding `CC/C=C\C[C@H](O)C/C=C1/C(=O)C=C[C@@H]1C/C=C\CCCC(=O)O`, the growth is 12% in the assay with T-47D breast; 46.2% with BT-549 breast; 36.9% in the assay with MDA-MB-435 melanoma; 49.6% with SW-620 colon; 13.9% with MCF7 breast; 8.9% (active) in the assay on HCT-116 colon. For the same molecule, the growth in the assay on HCC-2998 colon was 57.7%; in the assay with KM12 colon, 41.6%.

In the case of `CC1(C)N=C(N)N=C(N)N1c1ccc(CCCCc2ccccc2)c(Cl)c1`, the growth in the assay on T-47D breast is 15.8%; in the assay with BT-549 breast it was -16% (active); with MDA-MB-435 melanoma it was 27.8%; in the assay with SW-620 colon it was 20.5%; in the assay on MCF7 breast, 1.84% (active); with HCT-116 colon, 13.9%. Besides, the growth was -43.9% (active) in the assay on HCC-2998 colon and -79.7% (active) in the assay on KM12 colon.

With `O=C(C1CCCCC1)[C@@H]1[C@]2(C(=O)NC3CCCCC32)[C@@H]2CCCN2[C@@]12C(=O)NC1CCC(Cl)CC12` (stereo not given in full), the growth in the assay on T-47D breast is -69% [100 µM] (active); in the assay with BT-549 breast, -91.6% [100 µM] (active); in the assay on MDA-MB-435 melanoma, -91% [100 µM] (active); in the assay on SW-620 colon, -89.6% [100 µM] (active); in the assay on MCF7 breast, -51.4% [100 µM] (active); in the assay on HCT-116 colon it was -91.2% [100 µM] (active). For the same molecule, the growth in the assay on HCC-2998 colon was -84.8% [100 µM] (active); in the assay with KM12 colon it was -86% [100 µM] (active).

In the case of `Nc1nc(N)c2c(n1)NC(c1cccc(Nc3ccnc4cc(C(F)(F)F)ccc34)c1)CC(c1ccccc1)=N2` (stereo not given), the growth in the assay on T-47D breast was 83.4%; in the assay on BT-549 breast, 114%; in the assay with MDA-MB-435 melanoma, -30.4% (active); with SW-620 colon it was 32.4%; in the assay with MCF7 breast, 16.9%; in the assay with HCT-116 colon it was 21%. Moreover, the figures for the growth in the assay on HCC-2998 colon and in the assay on KM12 colon were 54.2% and 33.5%, respectively.

On to `O=C(Nc1ccccc1[N+](=O)[O-])c1ccc(Cl)c(Cl)c1`, for which the growth with T-47D breast is 54.9%; in the assay on BT-549 breast it was 85.6%; with MDA-MB-435 melanoma, 102%; in the assay with SW-620 colon, 97.9%; in the assay with MCF7 breast it was 52%; with HCT-116 colon, 95%. Moreover, the growth was 110% in the assay on HCC-2998 colon and 96.8% in the assay with KM12 colon.

For `COc1cc(NC(=O)c2cncnc2Nc2ccc3c(ccn3Cc3ccccn3)c2)cc(OC)c1`, the growth in the assay with T-47D breast is 45.3%; with BT-549 breast it was 34.9%; in the assay on MDA-MB-435 melanoma, -6.69% (active); in the assay with SW-620 colon, 23.6%; in the assay on MCF7 breast, 31.2%; in the assay with HCT-116 colon, 18.2%. Besides, the values for the growth in the assay on HCC-2998 colon and in the assay with KM12 colon were 67.8% and 33.7%, respectively.

Turning to `O=C(NCc1cccc(CNC(=O)Nc2nc3ccccc3[nH]2)c1)Nc1nc2ccccc2[nH]1`, the growth was 15.9% in the assay on T-47D breast; 29.3% in the assay with BT-549 breast; -74.9% (active) in the assay on MDA-MB-435 melanoma; -41.6% (active) in the assay on SW-620 colon; -43.7% (active) in the assay on MCF7 breast; -82.4% (active) with HCT-116 colon. Also, the growth with HCC-2998 colon was 17.9%; in the assay with KM12 colon, -41.9% (active).

As to `O=C(Nc1ncc(Cc2cc(C(F)(F)F)ccc2Cl)s1)c1cccs1`, the growth in the assay with T-47D breast is 31.9%; in the assay on BT-549 breast, 46.9%; with MDA-MB-435 melanoma, 1.23% (active); with SW-620 colon, 47%; with MCF7 breast it was 30%; in the assay with HCT-116 colon, 39.9%. In addition, the values for the growth with HCC-2998 colon and in the assay with KM12 colon were 64.5% and 29.5%, respectively.

On to `CC1CCN(C(=O)CCCl)c2ccccc21` (stereo not given), for which the growth in the assay on T-47D breast is 121%; in the assay with BT-549 breast, 96.3%; in the assay on MDA-MB-435 melanoma, 123%; with SW-620 colon, 91.3%; with MCF7 breast, 97.5%; in the assay on HCT-116 colon, 97.3%. Besides, the growth in the assay with HCC-2998 colon was 86.1%; with KM12 colon, 102%.

Take `Cn1c2c(c3ccc(Cl)c(Cl)c31)C(C#N)C(C)(C)NC2=O` (stereo not given): the growth was 74.2% with T-47D breast; 88.1% in the assay on BT-549 breast; 80.9% in the assay on MDA-MB-435 melanoma; 67.5% with SW-620 colon; 95.3% in the assay on MCF7 breast; 76.9% in the assay with HCT-116 colon. The growth in the assay with HCC-2998 colon was 91.8%; in the assay with KM12 colon, 91.9%.

For `COc1ccc(C2=NN(C(C)=O)C(c3cn(-c4ccccc4)nc3-c3ccc(Cl)cc3)C2)cc1` (stereo not given), the growth in the assay with T-47D breast was 7.93% (active); in the assay on BT-549 breast, 48.4%; in the assay with MDA-MB-435 melanoma, 34.2%; in the assay with SW-620 colon it was 17.3%; in the assay on MCF7 breast, 21.8%; in the assay on HCT-116 colon, -11.6% (active). The growth is 36.3% in the assay with HCC-2998 colon and 29.6% in the assay with KM12 colon.
